# Screening results deposited in PubChem by National Center for Advancing Translational Sciences (NCATS).
# An excerpt weighted towards active compounds, which were near 9.2% of everything screened.
# FLuc modulator: counter-screen for miR-21 project: firefly luciferase inhibitors or activators; Potency, µM (top dose mostly 57.5 µM), for the others: top-dose activity change, negative = inhibition, most hits filed as inhibitors; purified FLuc, Km substrates, luminescence inhibition; 360,000 compounds, 6.9% hits; P08659; AID 588342;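 further: plate controls were vehicle for no effect and reference inhibitor for full effect; nearly all actives have a fitted effect of over 55% in size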
# Target sequence (P08659 whole entry, looked up): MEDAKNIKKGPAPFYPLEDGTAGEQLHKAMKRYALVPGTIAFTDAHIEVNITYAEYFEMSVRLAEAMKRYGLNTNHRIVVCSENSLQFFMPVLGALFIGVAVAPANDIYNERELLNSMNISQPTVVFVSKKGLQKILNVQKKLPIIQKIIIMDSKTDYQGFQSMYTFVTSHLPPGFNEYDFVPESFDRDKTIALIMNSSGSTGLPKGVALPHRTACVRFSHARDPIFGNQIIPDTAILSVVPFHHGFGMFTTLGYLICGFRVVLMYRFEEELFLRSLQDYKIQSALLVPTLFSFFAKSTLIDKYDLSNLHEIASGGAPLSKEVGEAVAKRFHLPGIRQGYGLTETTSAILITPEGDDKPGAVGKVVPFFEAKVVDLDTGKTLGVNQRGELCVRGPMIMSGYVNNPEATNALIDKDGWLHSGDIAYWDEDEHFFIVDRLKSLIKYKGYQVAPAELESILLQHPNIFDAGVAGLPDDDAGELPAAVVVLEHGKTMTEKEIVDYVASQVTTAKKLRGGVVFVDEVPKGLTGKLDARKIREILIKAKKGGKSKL
#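 Biochemical qHTS of compounds, final roughly 60 µM downward over six points, against 10 nM purified firefly luciferase using Km concentrations of substrates (10 uM D-luciferin, 10 uM ATP) in Tris acetate pH 7.5 buffer; luminescence output.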
# NPC1 prom act: activators of NPC1 promoter | Potency, µM (top dose mostly 9.22 µM), for the others: top-dose activation, most hits filed as activators | Huh7 NPC1 promoter luciferase reporter, 24 h | 320,000 compounds, 2.4% hits; further: % of control where 0% means no effect; nearly all actives have a fitted effect of over 60% in size
#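 NPC1 promoter–luciferase Huh7 cells; 24 h compound; luminescence.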
# ELG1 genotoxic: inducers of genotoxicity in HEK293T ELG1-luciferase cells. AID 504466. HEK293T ELG1-luciferase reporter, luminescence, 16 h. 330,000 compounds, 1.3% hits. Potency, µM (titrated, usually from 46 µM), for the others: top-dose activity change, positive = activation, most hits filed as activators; further: % of control where 0% means no effect; nearly all actives have a fitted effect of over 60% in size
#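 Screening used a luciferase reporter fused to human ELG1 in HEK293T cells. Luminescence was read on a CCD plate imager after 16 hr exposure and 30 min ONE-Glo incubation.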
# ELG1 DNA repair: ELG1-dependent DNA repair inhibition | AID 504467 | Potency, µM (titrated, usually from 46.1 µM), for inactives: at the top dose activity change, negative = inhibition, most hits filed as inhibitors | 330,000 compounds, 2.3% hits | HEK293T ELG1-luciferase reporter, luminescence, 16 h; DNA damage induced by 5-fluorouridine; further: on the % scale 0 is the no-effect control and ±100 the full control effect; nearly all actives have a fitted effect of over 55% in size
#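 In this reporter screen, reduction of luminescence relative to DMSO vehicle indicated activity. Compounds and 5-fluorouridine were added together to 2,000 cells per well, incubated for 16 hr at 37 °C, then developed with ONE-Glo.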
# Rab9 promoter act: Rab9 promoter activation; 320,000 compounds, 2.8% hits; Huh7 Rab9 promoter-luciferase reporter, luminescence, 24 h; AID 485297; Potency, µM (series often up to 9.22 µM), for inactives: top-dose activation, negative = inhibition, usual class: activators; further: % of control where 0% means no effect; nearly all actives have a fitted effect of over 60% in size
#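 Huh7 cells stably carrying a Rab9 promoter-luciferase reporter, 1500 cells per well in OP-MEM I with 10% FBS, treated with compound 24 hours at 37C. Luciferase activity read by luminescence after 10 minutes with Amplite reagent.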
# SMN2 splice up: increases expression of the SMN2 splice variant. HEK293 SMN2-luciferase splicing reporter, luminescence, 30-36 h. Potency, µM (series often up to 46.1 µM), inactives show at the top dose activity change, positive = activation, usual class: activators. 210,000 compounds, 2.8% hits. AID 1458; further: % of control where 0% means no effect; nearly all actives have a fitted effect of over 55% in size
#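 HEK293 cells carry an SMN2 minigene-luciferase reporter in which exon 7 inclusion puts luciferase in frame. Cells were seeded at 2000 cells/well, attached for 10-12 hours, then exposed to compounds for 30-36 hours at 37C before ONE-Glo luminescence.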
# An asterisk follows results filed as active; ? = inconclusive; . = no result given. The call rests on the fitted dose curve; in most records, active means well fitted curve in the direction sought with a large enough effect; inconclusive means small, poorly fitted or top-dose-only effect, or another doubt; inactive means no such curve, though single readings can be large; an effect the other way counts as inactive or inconclusive. Potency means the concentration at half of the fitted maximal effect.
SMILES,FLuc modulator,NPC1 prom act,ELG1 genotoxic,ELG1 DNA repair,Rab9 promoter act,SMN2 splice up
Cc1ccc(C)c(CN2C(=O)c3ccccc3S(=O)c3ccc(C(=O)N4CCN(c5ccccc5F)CC4)cc32)c1 (stereo unspecified),-2%,.,.,.,.,0.63µM*
Oc1ccc(/C=N/Nc2nc(N3CCCCCC3)nc(N3CCCCCC3)n2)c(O)c1,1%,-1%,-16%,?,0%,-19%
COc1ccccc1N/C=C1/Sc2cc(Cl)ccc2NC1=O,0%,1%,2%,10%,-10%,9%
CCC(C)NC(=O)CSc1nc2ccccc2c(=O)n1-c1c(C)n(C)n(-c2ccccc2)c1=O (stereo unspecified),-3%,-4%,3%,17%,12%,-5%
Cc1ccc(O)c(NC(=O)c2noc(C(C)C)c2[N+](=O)[O-])c1,19µM*,-2%,?,?,-3%,29%
CCc1ccccc1NC(=O)CNC(=O)c1ccc(-n2cncn2)c([N+](=O)[O-])c1,4%,-5%,0%,15%,0%,.
CCOc1ccc2nc(N3C(=O)/C(=C/c4ccccc4)NC3=S)sc2c1,6µM*,?,?,?,?,.
COC(=O)c1c(-c2cccc3ccccc23)csc1NC(=O)Cc1ccc(OC)c(OC)c1,0%,-5%,-18%,21µM*,-3%,-53%
Cc1nc2nc(CNC(=O)c3cccc(F)c3)nn2c(C)c1CCC(=O)Nc1ccc(F)cc1,2%,.,.,.,.,0%
CCOc1cc(N2CCOCC2)c(OCC)cc1NCC(=O)N1CCN(Cc2ccccc2)CC1,-2%,-1%,-1%,8.2µM*,-4%,.
O=C1N/C(=N/O)S/C1=C/c1cccnc1,?,7%,0%,21%,16%,12%
c1ccc(Oc2nc(N3CCOCC3)nc(N3CCOCC3)n2)cc1,1%,-5%,2%,?,1%,24%
CC(=O)N1CCN(c2ccc(NC(=S)NC(=O)c3ccc(C)c([N+](=O)[O-])c3)cc2)CC1,1%,-2%,-6%,21µM*,0%,.
CN(C)S(=O)(=O)c1cccc(NC(=O)COC(=O)c2cc3ccccc3oc2=O)c1,13µM*,3.5µM*,9.2µM*,?,3.2µM*,.
COc1ccc(C(=O)Nc2cc(OC)ccc2OC)cc1,24µM*,-2%,3%,?,17%,-2%
O=C1CSC(=S)N1/N=C/C=C/c1ccccc1,?,0%,-2%,7%,-1%,1%
CCc1nnc(NC(=O)c2ccc3ccccc3n2)s1,13µM*,?,-15%,?,2.5µM*,2.8µM*
Cc1cccc(NC(=O)/C(C#N)=C/c2ccc[nH]2)c1C,-12%,?,?,?,4µM*,.
c1ccc(CNc2nc(-c3cccnc3)nc3ccccc23)cc1,2%,-4%,-2%,?,3%,.
CC(NC(=O)c1ccccc1NC(=O)c1ccco1)C(=O)O (stereo unspecified),21µM*,0.56µM*,?,?,0.32µM*,0.32µM*
Cc1c(C(=O)Nn2cnnc2)oc2ccccc12,-1%,1%,1%,-7%,-3%,?
CCCn1c(/C=C/c2ccco2)nc2ccccc21,12µM*,20%,1%,?,19%,14µM*
Cc1ccc(O)c(-n2nc3ccccc3n2)c1,2.7µM*,3.2µM*,?,?,3.2µM*,.
CC(=C/c1ccco1)/C=N/NC(=O)c1ccncc1,17µM*,11%,1%,-68%,20%,.
CCOCc1nnc(NC(=O)C2CCN(C(=O)C3CC(=O)N(c4ccc(C)cc4)C3)CC2)s1 (stereo unspecified),0%,0%,1%,6%,-5%,.
CCc1ccc(-c2cc3c(N4CCN(c5ccccc5)CC4)nccn3n2)cc1,19µM*,.,.,.,.,14µM*
CCOc1ccc(NC(=O)Cc2ccc(S(=O)(=O)N3CCCCC3)cc2)cc1OCC,.,.,-1%,?,.,.
Cc1cc(OCC(=O)NCCc2ccc(S(N)(=O)=O)cc2)c2c(C)cc(=O)oc2c1,-1%,1%,0%,1%,-5%,.
